# Results taken from PubChem BioAssay (NCATS).
# Inconclusive results are not listed. Where a call stands in place of a potency, no number is given. The source made the active and inactive calls. Unless noted, the call rests on the fitted dose curve; in most records, active means well fitted curve in the direction sought with a large enough effect; inconclusive means small, poorly fitted or top-dose-only effect, or another doubt; inactive means no such curve, though single readings can be large; an effect the other way counts as inactive or inconclusive.
# Key:
# [1] = Primary qHTS for inhibitors of nuclear receptor binding SET domain protein 2 (NSD2) in an RCH-ACV wild type WT cells (2C) (AID 1645877); further: nearly all actives have a fitted effect of over 70% in size; further: potency means the concentration at half of the fitted maximal effect
# [2] = biological target: Glutathione peroxidase 1 (Homo sapiens) (UniProt P07203); assay: Primary qHTS Assay for Inhibitors of Recombinant Selenoprotein Glutathione Peroxidase 1 (GPX1) (AID 1845191); further: nearly all actives have a fitted effect of over 65% in size; further: potency means the concentration at half of the fitted maximal effect
# How it was run: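 GR-coupled assay: compounds preincubated 30 min at room temperature with GPX1, then reaction started with CHP; final 10 nM GPX1, 1 mM GSH, 0.5 mM CHP, 0.5 mM NADPH, 100 nM GR, 0.01% BSA, pH 7.5 Tris buffer. NADPH fluorescence (340/450 nm) read at 0 and 15 min.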
# [3] = biological target: Phospholipid hydroperoxide glutathione peroxidase GPX4 (Homo sapiens) (UniProt P36969); assay: Primary qHTS Assay for Inhibitors of Recombinant Selenoprotein Glutathione Peroxidase 4 (GPX4) (AID 1845192); further: nearly all actives have a fitted effect of over 65% in size
# How it was run: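 GR-coupled assay: recombinant GPX4 preincubated 30 min with compound at room temperature; final 200 nM GPX4, 1 mM GSH, 0.5 mM cumene hydroperoxide, 0.5 mM NADPH, 100 nM GR, 0.01% BSA, pH 7.5 Tris. NADPH fluorescence (340/450 nm) read at 0 and 15 min.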
# [4] = NCATS anti-infectives library activity on HEK293 viability as a counter-qHTS vs the C. elegans viability qHTS (AID 1745854);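 further: HEK293 cells exposed to compounds for 24 hr before the viability read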
# How it was run: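 HEK293 cells (1,500/well) exposed 24 hr at 37C to 1:5 titrations, up to 41.7 uM final; counter-screen to a C. elegans viability qHTS. Viability by CellTiter-Glo luminescence after 10 min at room temperature; digitonin as control.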
# [5] = biological target: Catechol O-methyltransferase (Homo sapiens) (UniProt P21964); assay: Confirmatory Screen for Target Class Profiling of Small Molecule Inhibitors of Methyltransferases (AID 1745852; calls by dose curve); settings: MTase-Glo luminescence, SAH detection, recombinant enzyme; measured here: COMT max response; stronger effect = lower value
# [6] = biological target: Guanidinoacetate N-methyltransferase (Homo sapiens) (UniProt Q14353); assay: as above; settings: MTase-Glo luminescence, SAH detection, recombinant enzyme; activity change, negative = inhibition: at 57.3 µM (top of the series) unless noted
# [7] = biological target: Nicotinamide N-methyltransferase (Homo sapiens) (UniProt P40261); assay: as above; settings: MTase-Glo luminescence, SAH detection, recombinant enzyme; measured here: NNMT max response; stronger effect = lower value
# [8] = biological target: Phenylethanolamine N-methyltransferase (Homo sapiens) (UniProt P11086); assay: as above; settings: MTase-Glo luminescence, SAH detection, recombinant enzyme; measured here: PNMT max response; stronger effect = lower value
# [9] = biological target: Metallo-beta-lactamase type 2 (Klebsiella pneumoniae) (UniProt C7C422); assay: qHTS to identify inhibitors of the New Delhi Metallo-beta-lactamase (NDM): assay validation screen against the NCATS LOPAC Collection (AID 1794843);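 further: nitrocefin turnover by NDM-1 measured as 485 nm absorbance at plateau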
# How it was run: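 Nitrocefin hydrolysis (50 uM substrate stock) by NDM-1, 2 nM final, was followed by 485 nm absorbance after compound preincubation; buffer was 50 mM HEPES pH 7.0, 1 uM ZnSO4, 0.01% Tween20.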
# [10] = HepG2 viability counterscreen (readout 2: ATP content) against the NCATS DSHEA and TCM libraries (AID 1794840);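 further: HepG2 cells exposed to substances for about 24 h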
# How it was run: (§1)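 After HepG2 cells attach for ~4 h, substances are added and incubated ~24 h at 37C, 5% CO2. GF-AFC fluorescence then CellTiter-Glo luminescence give protease and ATP readouts.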
# [11] = HepG2 viability counterscreen (readout 1: protease activity) against the NCATS DSHEA and TCM libraries (AID 1794841);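 further: cells exposed to compounds for about 24 h before the protease read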
# How it was run: as §1
# Chain of Glutathione peroxidase 1 (Homo sapiens) (P07203 whole entry, looked up): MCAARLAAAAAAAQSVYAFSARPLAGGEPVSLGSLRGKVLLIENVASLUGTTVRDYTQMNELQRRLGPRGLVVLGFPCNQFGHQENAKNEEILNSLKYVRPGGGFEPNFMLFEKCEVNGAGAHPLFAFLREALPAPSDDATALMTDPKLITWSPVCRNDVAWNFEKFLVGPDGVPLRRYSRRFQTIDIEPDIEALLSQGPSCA
# Chain of Phospholipid hydroperoxide glutathione peroxidase GPX4 (Homo sapiens) (P36969 whole entry, looked up): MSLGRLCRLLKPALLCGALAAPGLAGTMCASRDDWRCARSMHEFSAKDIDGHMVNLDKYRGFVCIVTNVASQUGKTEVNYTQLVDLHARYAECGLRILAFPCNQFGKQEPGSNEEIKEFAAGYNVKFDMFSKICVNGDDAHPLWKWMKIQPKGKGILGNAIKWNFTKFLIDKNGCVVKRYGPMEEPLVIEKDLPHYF
# Chain of Catechol O-methyltransferase (Homo sapiens) (P21964 whole entry, looked up): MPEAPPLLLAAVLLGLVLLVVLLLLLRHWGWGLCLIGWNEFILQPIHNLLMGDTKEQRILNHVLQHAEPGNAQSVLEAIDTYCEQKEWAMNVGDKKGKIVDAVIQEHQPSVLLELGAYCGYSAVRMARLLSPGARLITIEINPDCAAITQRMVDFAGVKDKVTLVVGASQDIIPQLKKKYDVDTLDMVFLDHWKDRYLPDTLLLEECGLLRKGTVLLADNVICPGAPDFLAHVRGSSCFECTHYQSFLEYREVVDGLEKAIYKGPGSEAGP
# Chain of Phenylethanolamine N-methyltransferase (Homo sapiens) (P11086 whole entry, looked up): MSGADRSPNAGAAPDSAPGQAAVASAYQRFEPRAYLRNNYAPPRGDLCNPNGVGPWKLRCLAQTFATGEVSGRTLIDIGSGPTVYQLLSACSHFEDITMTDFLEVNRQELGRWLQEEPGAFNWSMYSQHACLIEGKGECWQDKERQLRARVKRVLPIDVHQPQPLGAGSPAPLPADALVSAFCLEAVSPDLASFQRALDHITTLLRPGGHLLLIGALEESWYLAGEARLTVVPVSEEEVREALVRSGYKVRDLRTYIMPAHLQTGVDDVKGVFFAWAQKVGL
# Chain of Nicotinamide N-methyltransferase (Homo sapiens) (P40261 whole entry, looked up): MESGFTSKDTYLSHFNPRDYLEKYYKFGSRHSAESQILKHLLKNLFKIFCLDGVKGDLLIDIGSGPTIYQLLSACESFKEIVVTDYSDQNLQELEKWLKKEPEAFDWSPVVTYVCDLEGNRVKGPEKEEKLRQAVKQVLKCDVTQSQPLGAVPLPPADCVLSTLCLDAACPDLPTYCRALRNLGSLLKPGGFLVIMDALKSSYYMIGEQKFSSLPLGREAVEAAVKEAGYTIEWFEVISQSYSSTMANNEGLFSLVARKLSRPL
# Chain of Metallo-beta-lactamase type 2 (Klebsiella pneumoniae) (C7C422 whole entry, looked up): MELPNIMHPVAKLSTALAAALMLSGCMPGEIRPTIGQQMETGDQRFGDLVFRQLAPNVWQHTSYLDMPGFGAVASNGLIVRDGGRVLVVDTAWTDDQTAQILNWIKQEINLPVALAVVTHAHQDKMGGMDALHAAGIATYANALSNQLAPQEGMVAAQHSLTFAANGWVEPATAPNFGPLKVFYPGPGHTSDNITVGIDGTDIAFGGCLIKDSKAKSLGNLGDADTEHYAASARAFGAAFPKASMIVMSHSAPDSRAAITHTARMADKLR
compound,measurement,setting,value
CCC(C)(C#N)O[C@@H]1O[C@H](CO)[C@@H](O)[C@H](O)[C@H]1O (stereo partly specified),Potency,[1],inactive
same,Potency,[2],inactive
same,Potency,[3],inactive
COC1C(O)C(OC2CCC3(C=O)C(CCC4C3CCC3(C)C(C5=CC(=O)OC5)CCC43O)C2)OC(C)C1OC1OC(CO)C(O)C(O)C1O (stereo unspecified),Potency,[1],0.342 µM (active)
same,Potency,[2],inactive
same,Potency,[3],inactive
C[CH2][Hg][S]c1ccccc1C(=O)O,Potency,[1],0.841 µM (active)
CN1CCCC1CCOC(c1cc2nccc(C(=O)O)c2[nH]1)c1ccccc1Cl (stereo unspecified),Potency,[1],inactive
same,outcome,[4],inactive
same,Potency,[2],inactive
C/C(O)=C(\C#N)C(=O)Nc1cc(Br)ccc1Br,Potency,[1],inactive
same,Potency,[2],inactive
same,Potency,[3],inactive
N#C/C(=C/c1ccc(O)c(O)c1)C(N)=S,Potency,[1],9.2 µM (active)
same,activity,[5],52.2%
same,"activity change, negative = inhibition",[6],-6.16%
same,activity,[7],-5.97%
same,activity,[8],1.47%
same,Potency,[9],inactive
same,Potency,[2],14.3 µM (active)
same,Potency,[3],inactive
C=CC(C)(C)c1[nH]c2cccc3c2c1C[C@@H]1[C@@H]3[C@@H](OC(C)=O)[C@H](C)CN1C,Potency,[1],inactive
same,Potency,[2],inactive
same,Potency,[3],inactive
Clc1ccc(OCC2=NCCN2)cc1Cl,Potency,[1],inactive
same,Potency,[2],inactive
same,Potency,[3],inactive
COC1CC(OC2CCC3(C)C(=CCC4C3CCC3(C)C(C(C)OC5OC(COC6OC(CO)C(O)C(O)C6O)C(O)C(O)C5O)CCC43O)C2)OC(C)C1OC1OC(C)C(O)C(OC)C1O (stereo unspecified),"activity change, negative = cell killing",[1],0.676% [at 9.23 µM] (inactive)
same,Potency,[2],inactive
same,Potency,[3],inactive
COC1=CC(=O)O[C@@H](/C=C/c2ccccc2)C1,Potency,[1],inactive
same,outcome,[10],inactive
same,outcome,[11],inactive
same,Potency,[2],inactive
same,Potency,[3],inactive
COc1cc(C(=O)O[C@H]2[C@@H]3C=CO[C@@H](O[C@@H]4O[C@H](CO)[C@@H](O)[C@H](O)[C@H]4O)[C@@H]3[C@@]3(CO)O[C@@H]23)ccc1O,Potency,[1],inactive
same,activity,[5],-83.5%
same,"activity change, negative = inhibition",[6],-1.53% [at 29.8 µM]
same,activity,[7],-4.95%
same,activity,[8],-3.91%
same,outcome,[4],inactive
same,Potency,[2],inactive
same,Potency,[3],inactive
Cc1cc(C(=O)CN2CCCC2)c(C)n1-c1ccc(F)cc1,Potency,[1],inactive
same,outcome,[4],inactive
same,Potency,[2],inactive
